Data: PubChem BioAssay (NCI)
The panel holds about 79,000 compounds, 15% with a hit somewhere; the sample as a whole holds those more often. Calls of active or inactive are those of the source. No stated cut-off is given here; in the data, active means growth inhibition above about 70%; inactive means the rest.

Experiment: NCI Yeast Anticancer Drug Screen. Data for the sgs1 mgt1 strain (AID 161);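 further: 0% = growth of cultures given vehicle only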
Details: S. cerevisiae sgs1 mgt1 strain, at 50.0 µM, stronger effect = higher value
How it was run: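 Test agents were incubated with a DNA-repair-mutant yeast strain. Growth was then read and compared against vehicle-treated controls.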

Structure (SMILES)	growth inhibition
CC(=O)Oc1ccccc1C#CC(=O)O	34% (inactive)
COc1ccc(C(O)(CCN2CCOCC2)c2ccc3c(c2)OCO3)cc1 (centres undefined)	-7.7% (inactive)
O=C(CCn1[nH]c(=O)c(Cl)c(Cl)c1=O)NNC(=O)C[n+]1ccccc1	-28.3% (inactive)
Cc1ccc(S(=O)c2ccccc2[N+](=O)[O-])cc1 (centres undefined)	1.7% (inactive)
O=[N+]([O-])c1c(Nc2ccccc2)ncnc1Nc1ccccc1	-9.6% (inactive)
CCCCNC(C)(C)CSS(=O)(=O)O	-22.2% (inactive)
O=C1OC(/C=C/c2ccccc2)=NC/1=C\c1ccccc1O	20% (inactive)
CC(O)CCNc1nnc2c3ccccc3n(C)c2n1 (centres undefined)	0.1% (inactive)
CC(C(=O)O)C(=O)NNc1ccccc1 (centres undefined)	-6.7% (inactive)
CN1CCS(=O)(=O)C2CCCCC2C1=O (centres undefined)	4.85% (inactive)
Oc1ccccc1C=NCCCN=Cc1ccccc1O	36.5% (inactive)
COc1cccc(C2c3cc4c(cc3OC(C)(O)C2C)OCO4)c1OC (centres undefined)	39.5% (inactive)
CC1(C)CCCCC1=O	7.1% (inactive)
CCC(O)C(CC)CC (centres undefined)	-4.2% (inactive)
CCO[Si](C)(CCC#N)OCC	-12.7% (inactive)
Cc1cccc(Cl)c1NC1=NCCN1C(=O)CC(=O)c1ccccc1	1.1% (inactive)
CC12C=C[C@]3(CC[C@@H]4[C@@](C)(CO)CCC[C@]4(C)C3CC1)C2 (some centres undefined)	12.9% (inactive)
CC(NC(=O)c1ccccc1)c1ccc[nH]1 (centres undefined)	0.05% (inactive)
Cc1cccc(C2=C/C(=C(\SS/C(C(=O)c3ccc(OCC(=O)O)c(Cl)c3Cl)=C3\C=C(c4cccc(C)c4)SS3)C(=O)c3ccc(OCC(=O)O)c(Cl)c3Cl)SS2)c1	-0.6% (inactive)
